Measurements as given in PubChem BioAssay AID1159580 (chemical genetic matrix, 2015).
Hit rate of the full screen: of about 5,500 compounds, about 2,000 (36%) were called active. About 18% were inconclusive and are not listed. Cut-off read from the data, not from the text of the source: active = normalized growth mostly below about 0.91 (no sharp cut-off); inconclusive = no clear call, values can overlap the other calls; inactive = mostly above about 0.92. The list shows a part of the results.

Test: chemical genetic growth profiling, strain panel (AID 1159580);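 note: tested at 20 µM; growth read once vehicle control cultures reached saturation at 30 °C; 1 = growth at the plate median or of vehicle wells; lower values mean less growth of the strain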
Conditions: S. cerevisiae deletion strains, growth OD
[1] = locus YDL101C, strain DUN1, stronger effect = lower value
[2] = locus YHR030C, strain SLT2, stronger effect = lower value

Measured: normalized growth

Cc1c(Cl)cccc1NC(=S)N1CCCN(c2nc3ccc(Cl)cc3s2)CC1
active: [2] 0.625 | locus YLR113W, strain HOG1, stronger effect = lower value 0.794 | locus YPL256C, strain CLN2, stronger effect = lower value 0.772
inactive: locus YAR019C, strain CDC15, stronger effect = lower value 0.977 | locus YBL105C, strain PKC1, stronger effect = lower value 0.977 | locus YBR135W, strain CKS1, stronger effect = lower value 0.983 | locus YBR136W, strain MEC1, stronger effect = lower value 0.979 | locus YBR160W, strain CDC28, stronger effect = lower value 0.978 | locus YDL017W, strain CDC7, stronger effect = lower value 0.972 | locus YDL028C, strain MPS1, stronger effect = lower value 0.978 | [1] 0.965 | locus YDL108W, strain KIN28, stronger effect = lower value 0.983 | locus YDL132W, strain cdc53, stronger effect = lower value 0.99 | locus YDL214C, strain PRR2, stronger effect = lower value 0.97 | locus YDR052C, strain DBF4, stronger effect = lower value 0.986 | locus YDR054C, strain cdc34, stronger effect = lower value 0.975 | locus YDR226W, strain ADK1, stronger effect = lower value 0.984 | locus YDR477W, strain SNF1, stronger effect = lower value 0.933 | locus YER123W, strain YCK3, stronger effect = lower value 0.936 | locus YER133W, strain GLC7, stronger effect = lower value 0.941 | locus YFL009W, strain cdc4, stronger effect = lower value 0.98 | locus YFL029C, strain CAK1, stronger effect = lower value 0.968 | locus YFR003C, strain YPI1, stronger effect = lower value 0.985 | locus YFR019W, strain FAB1, stronger effect = lower value 1.01 | locus YFR028C, strain CDC14, stronger effect = lower value 0.98 | locus YGR040W, strain KSS1, stronger effect = lower value 0.937 | locus YGR052W, strain FMP48, stronger effect = lower value 0.975 | locus YGR092W, strain DBF2, stronger effect = lower value 0.722 | locus YHR079C, strain IRE1, stronger effect = lower value 0.7 | locus YHR082C, strain KSP1, stronger effect = lower value 1.06 | locus YHR205W, strain SCH9, stronger effect = lower value 0.97 | locus YIL147C, strain SLN1, stronger effect = lower value 0.981 | locus YJL095W, strain BCK1, stronger effect = lower value 0.863 | locus YJL128C, strain PBS2, stronger effect = lower value 0.957 | locus YJL157C, strain FAR1, stronger effect = lower value 0.897 | locus YJR016C, strain ILV3, stronger effect = lower value 0.978 | locus YJR066W, strain TOR1 (second series), stronger effect = lower value 0.84 | locus YJR066W, strain TOR1, stronger effect = lower value 0.947 | locus YKL048C, strain ELM1, stronger effect = lower value 0.97 | locus YKL067W, strain YNK1, stronger effect = lower value 0.947 | locus YKL101W, strain HSL1, stronger effect = lower value 0.963 | locus YKL193C, strain SDS22, stronger effect = lower value 0.978 | locus YKL203C, strain TOR2, stronger effect = lower value 0.974 | locus YLR133W, strain CKI1, stronger effect = lower value 0.941 | locus YLR403W, strain SFP1, stronger effect = lower value 0.898 | locus YML070W, strain DAK1, stronger effect = lower value 0.972 | locus YMR001C, strain CDC5, stronger effect = lower value 0.982 | locus YMR205C, strain PFK2 (second series), stronger effect = lower value 0.971 | locus YMR277W, strain FCP1, stronger effect = lower value 0.976 | locus YNL006W, strain LST8, stronger effect = lower value 0.963 | locus YNL020C, strain ARK1, stronger effect = lower value 0.909 | locus YNL161W, strain CBK1, stronger effect = lower value 0.986 | locus YNL183C, strain NPR1, stronger effect = lower value 0.989 | locus YNL207W, strain RIO2, stronger effect = lower value 0.976 | locus YNL222W, strain SSU72, stronger effect = lower value 0.98 | locus YNL307C, strain MCK1 (second series), stronger effect = lower value 0.951 | locus YOL078W, strain AVO1, stronger effect = lower value 0.992 | locus YOL136C, strain PFK27, stronger effect = lower value 0.942 | locus YOR061W, strain CKA2, stronger effect = lower value 0.87 | locus YOR119C, strain RIO1, stronger effect = lower value 0.974 | locus YOR231W, strain MKK1, stronger effect = lower value 0.876 | locus YOR329C, strain SCD5, stronger effect = lower value 0.974 | locus YPL031C, strain PHO85, stronger effect = lower value 0.937 | locus YPL153C, strain RAD53, stronger effect = lower value 0.908 | locus YPL204W, strain HRR25, stronger effect = lower value 0.876 | locus YPL209C, strain IPL1, stronger effect = lower value 0.978 | locus YPR025C, strain CCL1, stronger effect = lower value 0.975 | locus YPR106W, strain ISR1, stronger effect = lower value 0.981 | locus YPR111W, strain DBF20, stronger effect = lower value 0.992 | strain NNK1, stronger effect = lower value 0.984 | strain TSCII, stronger effect = lower value 0.976

O=[N+]([O-])c1cc(C(F)(F)F)ccc1N1CCN(CCO)CC1
inactive: locus YAL013W, strain DEP1, stronger effect = lower value 0.995 | locus YBR229C, strain ROT2, stronger effect = lower value 0.987 | [1] 0.989 | locus YDR150W, strain NUM1, stronger effect = lower value 1 | locus YEL061C, strain CIN8, stronger effect = lower value 0.993 | locus YGR078C, strain PAC10, stronger effect = lower value 0.977 | [2] 0.953 | locus YHR087W, strain rtc3, stronger effect = lower value 1.03 | locus YJL187C, strain SWE1, stronger effect = lower value 1 | locus YJR043C, strain POL32, stronger effect = lower value 0.991 | locus YJR075W, strain HOC1, stronger effect = lower value 0.986 | locus YLR039C, strain RIC1, stronger effect = lower value 0.978 | locus YLR058C, strain SHM2 (second series), stronger effect = lower value 0.982 | locus YLR085C, strain ARP6, stronger effect = lower value 0.981 | locus YLR262C, strain YPT6, stronger effect = lower value 0.97 | locus YML094W, strain GIM5, stronger effect = lower value 0.992 | locus YMR219W, strain ESC1, stronger effect = lower value 0.997 | locus YMR263W, strain SAP30, stronger effect = lower value 0.937 | locus YNL153C, strain GIM3, stronger effect = lower value 0.99 | locus YNL298W, strain CLA4 (second series), stronger effect = lower value 0.941 | locus YNL322C, strain KRE1, stronger effect = lower value 0.982 | locus YNR030W, strain Alg12, stronger effect = lower value 0.943 | locus YOL006C, strain TOP1, stronger effect = lower value 0.941 | locus YPL055C, strain LGE1, stronger effect = lower value 1.03 | locus YPL241C, strain CIN2, stronger effect = lower value 0.974 | locus YPR135W, strain CTF4, stronger effect = lower value 0.893
